High-throughput results from PubChem.
Only some compounds are listed: those with a hit (about 1.2% of all), similar ones and a draw of the others.
Avidin bead fluor: compound fluoresces at 488/530 nm on avidin beads; AID 1775; 220,000 tested, 0.38% active; fluorescence (KMESF) at 10 µM; compound fluorescence 488/530 nm, flow cytometry; hits give high values; in the data active means fluorescence above about 47
RGS7-Gao: regulators of human RGS7-Galphao interaction | binding response (% of control), % at 10 µM | Multiplexed bead flow cytometry, RGS7-Galphao binding; actives lie on both sides | P09471 | 220,000 tested, 0.35% active; in the data active means binding response below about 49% or above about 150%; inconclusive means no clear call, values can overlap the other calls; inactive means in between;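 further: fluorescent Galphao held in activated GDP-AlF4 state binding bead-coupled RGS7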
Target sequence (P09471 whole entry, looked up): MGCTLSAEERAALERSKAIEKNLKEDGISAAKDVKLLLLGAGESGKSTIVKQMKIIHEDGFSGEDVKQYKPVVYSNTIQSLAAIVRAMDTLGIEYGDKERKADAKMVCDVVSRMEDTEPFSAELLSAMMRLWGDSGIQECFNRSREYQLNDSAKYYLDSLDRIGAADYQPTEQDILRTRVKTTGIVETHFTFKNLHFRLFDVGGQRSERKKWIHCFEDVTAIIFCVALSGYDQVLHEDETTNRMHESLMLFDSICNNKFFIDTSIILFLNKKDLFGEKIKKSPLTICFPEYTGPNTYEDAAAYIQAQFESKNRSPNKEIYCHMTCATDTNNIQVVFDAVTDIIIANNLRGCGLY
RGS16-Gao: RGS16-Galphao interaction regulator (human) | bead-based flow cytometry RGS16-Galphao binding, fluorescence; actives lie on both sides | 220,000 tested, 0.38% active | binding response (% of control), % at 10 µM;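 further: Galphao activated by GDP with aluminum fluoride before binding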
GSH bead fluor: compound fluoresces at 488/530 nm on GSH beads; GSH beads flow cytometry, compound fluorescence 488/530 nm; hits give high values; fluorescence (KMESF) at 10 µM; 190,000 tested, 0.25% active; AID 1776; in the data active means fluorescence above about 89;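 further: glutathione beads carrying GST-tagged Bcl family fusion proteins plus one bare bead set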
RGS4-Gao reg: modulates binding of RGS4 to human Galphao; P09471; Multiplexed bead flow cytometry; actives lie on both sides; binding response (% of control), % at 10 µM; 220,000 tested, 0.33% active; in the data active means binding response below about 49% or above about 150%; inactive means in between;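 further: fluorescent Galphao activated with aluminum fluoride binding bead-coupled RGS4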
RGS8-Gao: regulators of human RGS8-Galphao interaction; multiplexed bead flow cytometry, RGS8-Galphao binding; actives lie on both sides; response (percent of control binding), % at 10 µM; 220,000 tested, 0.34% active; AID 1423; in the data active means response below about 60% or above about 140%; inactive means in between;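 further: Galphao activated as the GDP aluminium fluoride complex binding bead-coupled RGS8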
RGS-Gao: regulators of human RGS4-Galphao interaction | 1,600 tested, 99% active | shares compounds with RGS16-Gao | RGS4–Galpha-o binding response, % at 10 µM | multiplexed bead flow cytometry, RGS–Galpha-o binding;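 further: fluorescently labeled Galpha-o bound to GDP with aluminium fluoride binding biotinylated RGS beads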
Biotin-avidin: counter-screen: compounds disrupting biotin binding to avidin beads; shares compounds with RGS16-Gao; streptavidin beads, fluorescein-biotin binding, flow cytometry; inhibition, % at 10 µM; 1,700 tested, under 10 active;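 active means inhibition above 50%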;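 further: median green fluorescence of gated singlet beads compared with DMSO control wells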
RGS8-Gao single: RGS8-Galphao interaction regulation, single point confirmation | shares compounds with RGS16-Gao | bead-based flow cytometry RGS8-Galphao binding, fluorescence; actives lie on both sides | binding response (% of control), % at 10 µM | 1,700 tested, 3% active; in the data active means binding response below about 72% or above about 130%; inactive means in between;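 further: Galphao activated as GDP AlF4 complex before binding bead RGS8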
RGS7-Gao single: RGS7-Galphao interaction regulation, single point confirmation; shares compounds with RGS16-Gao; bead-based flow cytometry RGS7-Galphao binding; actives lie on both sides; response (percent of control binding), % at 10 µM; 1,700 tested, 7.8% active; AID 1837; in the data active means response below about 75% or above about 130%; inactive means in between;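 further: fluorescent Galphao activated with GDP and aluminum fluoride binding bead-coupled RGS7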
RGS16-Gao conf: RGS16-Galphao interaction regulation, single point confirmation; shares compounds with RGS16-Gao; bead-based flow cytometry, RGS16-Galphao binding; actives lie on both sides; response (% of control binding), % at 10 µM; 1,700 tested, 4% active; AID 1838; in the data active means response below about 74% or above about 130%; inactive means in between;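 further: Galphao activated as the GDP aluminium fluoride complex binding bead-coupled RGS16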
RGS4-Gao confirm: RGS4-Galphao interaction regulation, single point confirmation; shares compounds with RGS16-Gao; RGS4-Galphao binding, multiplexed bead flow cytometry; actives lie on both sides; binding response (% of control), % at 10 µM; 1,700 tested, 4% active; in the data active means binding response below about 74% or above about 130%; inactive means in between
RGS19-Gao single: confirmation of regulators of human RGS19-Galphao interaction. shares compounds with RGS16-Gao. bead-based flow cytometry RGS19-Galphao binding; actives lie on both sides. response (percent of control binding), % at 10 µM. 1,700 tested, 5% active. AID 1841; in the data active means response below about 50% or above about 160%; inactive means in between
Target sequence (P09471 whole entry, looked up): as above
Target sequence (P49795 whole entry, looked up): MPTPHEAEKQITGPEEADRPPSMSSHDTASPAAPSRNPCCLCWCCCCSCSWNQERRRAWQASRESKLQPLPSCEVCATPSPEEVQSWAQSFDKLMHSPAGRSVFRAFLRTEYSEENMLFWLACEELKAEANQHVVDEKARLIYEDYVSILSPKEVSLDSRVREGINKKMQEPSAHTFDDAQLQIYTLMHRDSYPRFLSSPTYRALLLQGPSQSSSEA
Each line names hits and unclear results; the compound was inactive in the other large screens (follow-up assays come after a bar, where shown); [ ] = remark or other dose. Unless noted, how the calls were made is not given here.

COc1ccccc1OCCCOc1ccc(C)cc1Br	none
CC1CCCN(c2nc3c(c(=O)[nH]c(=O)n3C)n2CCSc2ncccn2)C1 (stereo not drawn)	none
O=C(COc1ccc(Cl)cc1Cl)OCC(=O)N1CCCc2ccccc21	none
COc1ccc(C(=O)NCC(O)COc2ccc(C(C)(C)C)cc2)cc1[N+](=O)[O-] (stereo not drawn)	none
COc1ccc2c(c1)Cc1sc(NC(=O)c3ccco3)nc1-2	RGS7-Gao 46.0, RGS8-Gao 57.5 | RGS-Gao 52.5 | Biotin-avidin inactive | RGS8-Gao single inactive | RGS7-Gao single inactive | RGS16-Gao conf inactive | RGS4-Gao confirm inactive | RGS19-Gao single inactive
COc1cc(OC)cc(-c2nc(-c3ccccc3OC)no2)c1	RGS7-Gao 10.1, RGS16-Gao 3.8, RGS4-Gao reg 0.9, RGS8-Gao 13.6 | Biotin-avidin inactive | RGS8-Gao single inactive | RGS7-Gao single inactive | RGS16-Gao conf inactive | RGS4-Gao confirm inactive | RGS19-Gao single inactive
Cc1nn(-c2ccccc2)c(C)c1/C=N/NC(=O)CSc1nnc(SCc2ccc(Cl)cc2)s1	Avidin bead fluor 68, RGS7-Gao 156.9[activator] | RGS-Gao 108.1 | Biotin-avidin inactive | RGS8-Gao single inactive | RGS7-Gao single inactive | RGS16-Gao conf inactive | RGS4-Gao confirm inactive | RGS19-Gao single inactive
CCCCN(CCCC)CCCNC(=O)c1ccc2nc(-c3ccccc3NC(C)=O)c(=O)[nH]c2c1	none
O=C(C1CCC(N2C(=O)C3CC=CCC3C2=O)CC1)N1CCCCC1 (stereo not drawn)	RGS8-Gao 169.5[activator] | RGS-Gao 128.6 | Biotin-avidin inactive | RGS8-Gao single inactive | RGS7-Gao single inactive | RGS16-Gao conf inactive | RGS4-Gao confirm inactive | RGS19-Gao single inactive
CN(Cc1ccc(Cl)s1)C(=O)CCl	RGS7-Gao inconclusive
COC(=O)CCCNC(=O)c1ccccn1	Avidin bead fluor 229, RGS7-Gao 231[activator] | RGS-Gao 120 | Biotin-avidin inactive | RGS8-Gao single inactive | RGS7-Gao single inactive | RGS16-Gao conf inactive | RGS4-Gao confirm inactive | RGS19-Gao single inactive
Cc1nn(CCC(=O)O)c(C)c1C	Avidin bead fluor 79, RGS7-Gao 165.3[activator] | RGS-Gao 102.9 | Biotin-avidin inactive | RGS8-Gao single inactive | RGS7-Gao single inactive | RGS16-Gao conf inactive | RGS4-Gao confirm inactive | RGS19-Gao single inactive
Cc1ccc(NC(=S)N(CCCN2CCCC2)Cc2cccn2Cc2ccc(Cl)cc2)cc1Cl	RGS7-Gao 165[activator] | RGS-Gao 150 | Biotin-avidin inactive | RGS8-Gao single inactive | RGS7-Gao single inactive | RGS16-Gao conf inactive | RGS4-Gao confirm inactive | RGS19-Gao single inactive
Cc1c(N2C(=O)CSC2c2ccco2)c(=O)n(-c2ccccc2)n1C (stereo not drawn)	RGS7-Gao inconclusive (no result: GSH bead fluor)
C/C(CCc1ccc2c(c1)OCO2)=N\NC(=O)c1ccccc1Br	none
CCOC(=O)N1CN(C(=O)OCC)CN(C(=O)OCC)C1	RGS7-Gao inconclusive, RGS16-Gao -22.4, RGS4-Gao reg -37.6, RGS8-Gao 5.2 (no result: GSH bead fluor) | Biotin-avidin inactive | RGS8-Gao single inactive | RGS7-Gao single 74.1 | RGS16-Gao conf inactive | RGS4-Gao confirm inactive | RGS19-Gao single inactive
NC(=O)C1CCN(C(=O)Nc2csc3ccccc23)CC1	RGS7-Gao inconclusive (no result: GSH bead fluor) | Biotin-avidin inactive | RGS8-Gao single inactive | RGS7-Gao single inactive | RGS16-Gao conf inactive | RGS4-Gao confirm inactive | RGS19-Gao single inactive
CNc1nc(-c2ccc3c(c2)CCN3C(=O)c2ccccc2C)cs1	RGS8-Gao 59.5 | RGS-Gao 83.8 | Biotin-avidin inactive | RGS8-Gao single inactive | RGS7-Gao single inactive | RGS16-Gao conf inactive | RGS4-Gao confirm inactive | RGS19-Gao single inactive
Cn1c(=O)n(C)c2cc(S(=O)(=O)NCc3ccco3)ccc21	Avidin bead fluor 176, RGS7-Gao 204[activator] | RGS-Gao 117 | Biotin-avidin inactive | RGS8-Gao single inactive | RGS7-Gao single inactive | RGS16-Gao conf inactive | RGS4-Gao confirm inactive | RGS19-Gao single inactive
CCN(CC)c1ccc(NC(=O)c2ccco2)c(C)c1	none
Cn1c(SCC(=O)N2CCCC2=O)nc2ccccc21	RGS7-Gao inconclusive, RGS16-Gao 9.5, RGS4-Gao reg 19.1, RGS8-Gao 12.6 | Biotin-avidin inactive | RGS8-Gao single inactive | RGS7-Gao single inactive | RGS16-Gao conf inactive | RGS4-Gao confirm inactive | RGS19-Gao single inactive
O=C(CSc1nncn1-c1ccccc1)NC1CCCc2ccccc21 (stereo not drawn)	RGS16-Gao 23 | RGS-Gao 92 | Biotin-avidin inactive | RGS8-Gao single inactive | RGS7-Gao single inactive | RGS16-Gao conf inactive | RGS4-Gao confirm inactive | RGS19-Gao single inactive
CCOC(=O)CN(C(=O)CSc1nnc2c(n1)[nH]c1ccccc12)c1ccccc1	none
Cn1cccc1C(=O)C(=O)Nc1ccc(F)c(F)c1	none
Cc1ccc(S(=O)(=O)N2CCN(C(=O)c3cccc(F)c3)CC2)cc1	Avidin bead fluor 172, RGS7-Gao 264[activator] | RGS-Gao 125 | Biotin-avidin inactive | RGS8-Gao single inactive | RGS7-Gao single inactive | RGS16-Gao conf inactive | RGS4-Gao confirm inactive | RGS19-Gao single inactive
O=C(COC(=O)c1ccc2[nH]c3c(c2c1)CCCC3)Nc1ccc(Cl)cc1Cl	RGS16-Gao 182.2[activator] | RGS-Gao 106.8 | Biotin-avidin inactive | RGS8-Gao single inactive | RGS7-Gao single inactive | RGS16-Gao conf inactive | RGS4-Gao confirm inactive | RGS19-Gao single inactive
CC(=O)NN1C(=O)c2ccccc2NC1c1ccccn1 (stereo not drawn)	RGS16-Gao 22 | RGS-Gao 97 | Biotin-avidin inactive | RGS8-Gao single inactive | RGS7-Gao single inactive | RGS16-Gao conf inactive | RGS4-Gao confirm inactive | RGS19-Gao single inactive
O=C1CCCC(O)=C1C1C2=C(CCCC2=O)OC2=C1C(=O)CCC2	none
COc1c(F)c(F)c(C(=O)Nc2ccc(N3CCN(Cc4ccccc4)CC3)cc2)c(F)c1F	RGS8-Gao 175.1[activator] | RGS-Gao 141.3 | Biotin-avidin inactive | RGS8-Gao single inactive | RGS7-Gao single inactive | RGS16-Gao conf inactive | RGS4-Gao confirm inactive | RGS19-Gao single inactive
